# High-throughput results (PubChem BioAssay)
# An excerpt weighted towards active compounds, which were near 2% of everything screened.
# HGIII-sPLA2 inh: human group III sPLA2 inhibitors, primary screen, biochemical, QFRET, BODIPY PC-A2 liposome substrate | Group 3 secretory phospholipase A2 (Homo sapiens), Q9NZ20 | QFRET BODIPY PC-A2 liposome hydrolysis, fluorescence | inhibition, % at 12.2 µM | actives 0.56% (n = 370,000) | AID 743126, 2013;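 active means inhibition above mean plus 3 SD of compounds lying within the high and low control bounds, cut at about 19% in these data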;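 further: 0% = median of test compound wells and 100% = no enzyme DMSO wells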
# ARNT-TACC3 inh: disruptors of ARNT/TACC3 protein interaction, primary screen, biochemical, AlphaScreen, single concentration; inhibition, % at 9.99 µM; actives 0.66% (n = 390,000); Transforming acidic coiled-coil-containing protein 3 (Homo sapiens), Q9Y6A5; AlphaScreen His-ARNT PAS-B/GST-TACC3 binding, luminescence; TACC3 fragment carries E629A point mutation;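 active means mean inhibition of replicates at least 50% and at least half of replicates each reaching 50%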;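 further: 0% = complete ARNT plus TACC3 wells and 100% = ARNT alone without TACC3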
# DAGLB inhibitor: DAGLB lipase inhibitors, primary screen, biochemical, fluorescence, HTS; AID 504411, 2011; actives 0.059% (n = 340,000); Diacylglycerol lipase-beta (Homo sapiens), Q8NCG7; inhibition, % at 5.17 µM; HEK293T DAGLB membrane lysate, EnzChek fluorogenic substrate; in the data active means inhibition above about 34%;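 further: 0% = enzyme with vehicle and 100% = wells lacking enzyme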
# Target sequence (Q8NCG7 whole entry, looked up): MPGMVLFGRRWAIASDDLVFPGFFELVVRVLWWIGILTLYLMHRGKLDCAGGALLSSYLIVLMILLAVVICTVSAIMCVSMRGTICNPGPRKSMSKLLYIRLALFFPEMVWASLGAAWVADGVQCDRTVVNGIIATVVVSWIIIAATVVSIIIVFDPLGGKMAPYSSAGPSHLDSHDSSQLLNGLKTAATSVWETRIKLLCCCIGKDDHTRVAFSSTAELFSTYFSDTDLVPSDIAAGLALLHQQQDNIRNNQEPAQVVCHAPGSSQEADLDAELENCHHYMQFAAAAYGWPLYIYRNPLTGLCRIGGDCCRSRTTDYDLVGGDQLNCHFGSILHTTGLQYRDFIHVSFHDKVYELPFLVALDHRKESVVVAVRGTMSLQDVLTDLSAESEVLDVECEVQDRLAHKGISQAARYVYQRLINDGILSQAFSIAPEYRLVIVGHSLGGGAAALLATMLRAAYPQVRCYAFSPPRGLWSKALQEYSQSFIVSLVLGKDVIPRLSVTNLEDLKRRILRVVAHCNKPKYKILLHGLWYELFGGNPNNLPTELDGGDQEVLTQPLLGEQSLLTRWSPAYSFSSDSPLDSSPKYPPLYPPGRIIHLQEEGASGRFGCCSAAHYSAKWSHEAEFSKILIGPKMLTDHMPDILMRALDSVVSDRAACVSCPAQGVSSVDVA
# Neddyl block: inhibitors of cullin neddylation, primary screen, biochemical, TR-FRET, uHTS, NAE and Ubc12. NEDD8-conjugating enzyme Ubc12 (Homo sapiens) + NEDD8-activating enzyme E1 regulatory …. inhibition, % at 25 µM. AID 651699, 2012. actives 0.58% (n = 360,000); in the data active means inhibition above about 36%
# NadD block: inhibitors of S. aureus NadD, primary screen, biochemical, colorimetric, uHTS; actives 0.78% (n = 360,000); inhibition, % at 20 µM; purified NadD enzyme, colorimetric absorbance read-out; Nicotinate-nucleotide adenylyltransferase NadD (Staphylococcus aureus N315); in the data active means inhibition above about 26%
# Numbers without * were called inactive; x = not tested or not shown; + = active, no number.
SMILES,HGIII-sPLA2 inh,ARNT-TACC3 inh,DAGLB inhibitor,Neddyl block,NadD block
CCOC(=O)c1c(C)c(C(=O)NCc2ccccn2)c(C)n1CC,x,48*,-2,14,-4
C/C(=N\Nc1ncc(Cl)cc1Cl)c1ccccn1,x,73*,-8,-34,-5
COC(=O)C1=CN(Cc2ccc(OC)cc2)C=C(C(=O)OC)C1c1cc(OC)c(OC)c(OC)c1,x,+,-1,x,0
C[C@H]1CN([C@@H](C)CO)C(=O)c2cc(C#Cc3ccncc3)cnc2O[C@@H]1CN(C)C(=O)c1ccccc1F,x,8,x,x,x
CC(C(=O)Nc1ccc2nccnc2c1)N1C(=O)C2C3C=CC(C3)C2C1=O (configuration not stated),10,-7,-1,54*,1
COc1cccc(-c2ccc3c(c2)[C@H]2[C@H](CCN2C(=O)NC2CCCC2)[C@H](CO)N3C)c1,x,+,x,x,x
C[C@@H]1CN([C@@H](C)CO)S(=O)(=O)c2ccc(C3=CCCCC3)cc2O[C@@H]1CN(C)S(=O)(=O)c1ccc(F)cc1,x,0,x,x,x
O=C(O)CCN1C(=O)/C(=C/c2cn(-c3ccccc3)nc2-c2cccs2)SC1=S,-7,8,13,-15,31*
C[C@H]1CN([C@@H](C)CO)C(=O)c2cccc(NC(=O)C3CCOCC3)c2O[C@H]1CN(C)CC1CCCCC1,x,-5,x,x,x
CCC(=O)N1[C@H](CO)[C@@H](c2ccc(C3=CCCCC3)cc2)[C@@H]1CN(C)C(C)=O,x,0,x,x,x
C=CCNC(=S)N/N=C(\C)c1ccccn1,-2,59*,-2,-14,-5
Cn1c2ccccc2c2cc(/C=N/NC(=O)c3ccc(O)cc3O)ccc21,x,2,2,68*,40*
Cc1ccc(-c2ccc3c(c2)O[C@H](CN(C)CC2CC2)[C@H](C)CN([C@H](C)CO)S3(=O)=O)cc1,x,8,x,x,x
CN(C)C(=O)[C@@H]1[C@@H](CO)[C@@H]2Cn3c(ccc(-c4cccnc4)c3=O)[C@@H]2N1Cc1ccccc1F,x,-3,x,x,x
C[C@@H]1CN([C@@H](C)CO)C(=O)c2cc(C3=CCCCC3)cnc2O[C@@H]1CN(C)Cc1ccccn1,x,3,x,x,x
CCN1/C(=C2\OC(=S)N(C)C2=O)C=Cc2ccccc21,7,-9,2,-42,0
Cc1[nH]c(=O)[nH]c(=O)c1/C=N/NC(=O)[C@@H](NC(=O)OC(C)(C)C)C(C)C,-3,47*,-3,3,2
CC(=O)[C@H]1[C@@H]2C(=O)N(c3cccc(Cl)c3)C(=O)[C@@H]2[C@H]2c3ccccc3C=CN21,-2,24*,-1,-2,10
O=C(c1cc(COc2cccc3cnccc23)on1)N1CCCC(CCCO)C1 (configuration not stated),1,-9,0,45*,0
O=C(NC1CCCC1)c1ncn[nH]1,0,22*,2,-8,1
O=C(NCc1ccco1)c1cccn2c(=O)c3sccc3nc12,7,12,-1,55*,2
Cc1ccc(/C=N/NC(=O)C2COc3ccccc3O2)s1 (configuration not stated),3,9,-2,-10,1
CC(C)NC(=O)N(C)C[C@H]1Oc2cc(-c3cccnc3)ccc2S(=O)(=O)N([C@H](C)CO)C[C@H]1C,x,-6,x,x,x
CC(=O)N(C1CC(C)C(C#N)(C#N)C1(C#N)C#N)N(C)C (configuration not stated),0,-4,-2,-3,-3
C[C@@H]1CN([C@@H](C)CO)C(=O)c2cccc(NS(=O)(=O)c3ccc(Cl)cc3)c2O[C@H]1CN(C)CC1CC1,x,-3,x,x,x
SMILES,HGIII-sPLA2 inh,ARNT-TACC3 inh,DAGLB inhibitor,Neddyl block,NadD block
C[C@H](CO)N1C[C@H](C)[C@H](CN(C)S(=O)(=O)c2ccccc2)Oc2ncc(C#Cc3ccc(C(F)(F)F)cc3)cc2C1=O,x,-3,x,x,x
COC(=O)C[C@H]1CC[C@H]2[C@H](COc3ccc(NC(=O)c4cccc(F)c4)cc3C(=O)N2C)O1,x,3,x,x,x
O=C(C[C@H]1C=C[C@@H](NC(=O)Nc2ccc(F)cc2)[C@@H](CO)O1)NCCN1CCCC1,x,-2,x,x,x
O=C(Nc1ccccc1F)c1cc(-c2ccco2)nc2ccccc12,3,5,1,45*,5
COCCN1C=C2C(=O)C(C)(OC(=O)CCc3ccccc3)C(=O)C=C2C=C1c1ccc(C#N)cc1 (configuration not stated),3,+,4,-1,-1
c1ccc(CNc2nc(-c3ccccn3)nc3ccccc23)cc1,10,70*,1,4,1
CCC(C)[C@H](NC(=O)N1CCCC1)C(=O)OC (some centres not stated),3,-7,-1,-5,-3
O=C(NCC1CC1)c1ccc2c3n(nc2c1)-c1ccccc1CO3,7,9,-2,27,-4
CCc1ccc(S(=O)(=O)/N=C2\C=C(Nc3ccc(C(=O)O)cc3)C(=O)c3ccccc32)cc1,0,74*,11,-45,-1
C[C@@H]1CN([C@@H](C)CO)C(=O)c2cc(C#CC3CCCC3)cnc2O[C@H]1CN(C)C(=O)Cc1ccccn1,x,6,x,x,x
O=c1c2c(nc3c(-c4ccccc4)c[nH]n13)CCCC2,2,3,1,38*,1
O=C(CSc1nccc(=O)[nH]1)Nc1ccc2ccccc2c1,-6,-9,4,-23,-3
CN(C)C(=O)C[C@@H]1CC[C@@H](NC(=O)c2ccc(F)cc2)[C@H](CO)O1,x,0,x,x,x
CN1CCN(C(=O)C[C@H]2CC[C@@H]3[C@H](COC[C@H](O)CN3Cc3ccc4c(c3)OCO4)O2)CC1,x,-22,x,x,x
CC(C)NC(=O)N(C)C[C@H]1Oc2ncc(C#CC3CCCC3)cc2C(=O)N([C@H](C)CO)C[C@@H]1C,x,-7,x,x,x
S=c1[nH]nc(-c2ccccn2)n1/N=C/c1c(Cl)cccc1Cl,-3,79*,-1,13,9
Nn1cnnc1N/N=C/c1cc(Br)cc(Br)c1O,3,49*,4,12,1
COc1ccc(C2=Nn3c(nnc3-c3ccccn3)SC2)cc1OC,5,83*,1,-34,6
CC(/C=C1\SC(=S)N(CCC(=O)Nc2ccccc2O)C1=O)=C\c1ccccc1,-11,5,-3,1,34*
Cn1c(=O)c2cc(S(=O)(=O)NCCC(=O)NCc3ccccc3Cl)ccc2n(C)c1=O,-1,50*,-3,-1,-1
